This is part of a sample that, as a whole, favours compounds with a hit. Of some 79,000 tested, about 15% had one in any assay. Unmarked numbers belong to inactive results. Activity calls are given as the source filed them. Rule as the data show it: active = growth inhibition above about 70%; inactive = the rest.
Key:
[1] = NCI Yeast Anticancer Drug Screen. Data for the rad50 strain (AID 155);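 also: 0% = growth of vehicle-only cultures of the same strain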; settings: S. cerevisiae rad50 strain growth inhibition; at 50.0 µM; stronger effect = higher value
Outline: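 Yeast carrying a defined DNA repair defect were exposed to test compounds, and growth was compared with vehicle-treated controls to give percent inhibition.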

[2] = NCI Yeast Anticancer Drug Screen. Data for the mec2-1 strain (AID 157); settings: S. cerevisiae mec2-1 strain, at 50.0 µM, stronger effect = higher value
Outline: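 Vehicle-treated cultures served as reference for growth inhibition of compound-exposed mec2-1 yeast.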

[3] = NCI Yeast Anticancer Drug Screen. Data for the sgs1 mgt1 strain (AID 161);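 also: 0% = growth of cultures given vehicle only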; settings: S. cerevisiae sgs1 mgt1 strain, at 50.0 µM, stronger effect = higher value
Outline: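 Test agents were incubated with a DNA-repair-mutant yeast strain. Growth was then read and compared against vehicle-treated controls.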

[4] = NCI Yeast Anticancer Drug Screen. Data for the cln2 rad14 strain (AID 165);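 also: 0% = growth equal to vehicle treated cultures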; settings: S. cerevisiae cln2 rad14 strain, at 50.0 µM, stronger effect = higher value
Outline: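 Each compound was tested on cln2 rad14 yeast. Inhibition of growth was calculated against vehicle-exposed controls.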

[5] = NCI Yeast Anticancer Drug Screen. Data for the bub3 strain (AID 167); settings: S. cerevisiae bub3 mutant strain, at 50.0 µM, stronger effect = higher value
Outline: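 Compounds were applied to a genetically altered yeast strain carrying a cell-cycle control defect. Growth inhibition was scored against vehicle-treated controls.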

[6] = NCI Yeast Anticancer Drug Screen. Data for the mlh1 rad18 strain (AID 175); settings: S. cerevisiae mlh1 rad18 strain growth inhibition; at 50.0 µM; stronger effect = higher value
Outline: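 Vehicle-treated cultures served as the reference for growth inhibition in a yeast strain carrying DNA damage repair alterations exposed to each compound.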

Compound	growth inhibition [1]	growth inhibition [2]	growth inhibition [3]	growth inhibition [4]	growth inhibition [5]	growth inhibition [6]
CC(C)NCC(O)COc1c2ccccc2nc2ccccc12 (stereo unspecified)	-8.65%	-21.8%	-24.2%	-1.65%	-20.1%	12.9%
O=C1NCCCC1CCO (stereo unspecified)	-8.35%	-3.65%	-7.95%	-3.65%	5.5%	-3.85%
O=S(=O)(CCc1ccccc1)c1nc2ccccc2s1	-1.5%	-1.85%	-2.8%	-11.9%	-37.5%	-11.5%
NS(=O)(=O)c1ccc(NC(=O)CCl)cc1	6.5%	-6.8%	-1.9%	11.7%	3.3%	-15.9%
CCNc1ncnc2sc(SCc3ccccc3)nc12	-39.3%	-20.8%	-12.7%	-0.6%	-31.1%	-37.1%
C=C(C)COB(OCC(=C)C)OCC(=C)C	-6.3%	-25.4%	-2.25%	1.95%	-10.8%	-16.2%
C/C(=C\CNc1ncnc2c1ncn2C1CCCCO1)COP(=O)(O)O (stereo unspecified)	19.6%	6.4%	19.6%	22.2%	-4.8%	27.9%
CN(C)CC(Cc1ccccc1)c1ccccc1 (stereo unspecified)	-19.9%	-10.9%	-18.6%	7.6%	-5.4%	-17.6%
CC1=CC(=O)Nc2ccccc2S1	43.2%	29.2%	59.2%	17%	56%	23.6%
CCN(CC)c1ccc(CO)cc1	7.65%	4.8%	-22.8%	-9.85%	-1.05%	-13.2%
CC(=O)OC1C(COC(N)=O)OC(n2c(-c3ccc(C)cc3)cc(-c3ccccc3)c(C#N)c2=O)C(OC(C)=O)C1OC(C)=O (stereo unspecified)	-18.4%	7.25%	4.75%	22.4%	26.9%	11.3%
C[N+](C)(C)CC(=O)N/N=C(/CC(=O)CC(C1=C(O)c2ccccc2OC1)c1ccccc1)C(=O)Nc1cccc(Cl)c1 (stereo unspecified)	58%	39.5%	27.7%	34.4%	28.4%	5.5%
Cn1nnn2c(-c3ccccc3)nnc12	15.4%	-2.45%	-5.45%	-10.8%	0.8%	-5.3%
Cn1nnc(CC[N+]2(C)CCOCC2)n1	-3.35%	3.45%	-3.35%	-24.5%	6.05%	3.9%
CNC(=O)OCc1c(COC(=O)NC)c2n(c1C)CS(=O)(=O)C2	-6.15%	-16%	-10.4%	6.5%	12.1%	15.5%
CNCC(=O)NC(CO)C(=O)NC(CO)C(=O)NC1C(C(N)=O)OC(n2ccc(N)nc2=O)C(O)C1O (stereo unspecified)	13.3%	10.3%	8.75%	38.5%	23.9%	24.3%
COC(=O)C1CCCC(=O)C1C(=O)OC (stereo unspecified)	1.35%	0.3%	-3.45%	-36.2%	-23%	2.05%
COc1ccc([N+](=O)[O-])cc1F	10.9%	-12.8%	5.5%	-6.9%	8.25%	31.8%
CCS(=O)(=O)/C=C(\C(=O)c1ccccc1)c1ccccc1	83.1% (active)	93.5% (active)	94% (active)	47.2%	89.8% (active)	93.3% (active)
COC(=O)c1nc2n[nH]c(N)c2c2c1CCCCCCCCCC2	7.35%	15.6%	-5.65%	-13.6%	1.4%	12.1%
COc1ccc(C(C)=O)cc1C=O	1.4%	9.65%	-2.65%	-13.2%	-20.1%	16.2%
